Assay outcomes: PubChem BioAssay, National Center for Advancing Translational Sciences (NCATS)
FUS yeast rescue = FUS proteinopathy suppression in yeast. S. cerevisiae FUS-expressing, growth rescue, OD600, 24 h. Potency, µM (doses to about 76.6 µM), usual class: activators. 390,000 tested, 0.24% active;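 note: potency is the fitted concentration of half-maximal effect; plate controls were DMSO vehicle for no effect and reference control for full effect; nearly all actives have a fitted effect of over 55% in size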
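Compound concentration series was pinned onto galactose-induced FUS-expressing yeast seeded at OD 0.005. Plates sat 24hr at 30C; absorbance at 600 nm gave growth. DMSO served as background control.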
Akt phos inh = Akt phosphorylation inhibition. activity change, % for hits at 50 µM. AID 651550. 360,000 tested, 0.32% active. Neuro2A IGF-stimulated pAkt S473 HTRF, 20 min; active compounds read low; in the data active = activity change below about -80%; inconclusive = mostly about -51% to -80%; note: % is set by controls: 0 for no effect and ±100 for the full control effect
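Neuro2A cells (4,500/well, DMEM with 0.5% FBS) were treated with compound at a single 50 µM final concentration, stimulated with 6 nM IGF for 20 min at 37 °C, and lysed. Phospho-Akt Ser473 was read by HTRF as 665/615 ratio ×10^4.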
aSyn yeast inh = rescues yeast growth from alpha-synuclein toxicity | Yeast expressing alpha-synuclein, growth rescue, BacTiter-Glo, 24 h | Potency, µM (doses to about 46.1 µM), without a hit: at the top dose growth rescue (activation), actives largely listed as activators | 370,000 tested, 0.14% active; note: potency is the fitted concentration of half-maximal effect; % of control where 0% means no effect; nearly all actives have a fitted effect of over 65% in size
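Readout is rescue of growth in alpha-synuclein-expressing yeast, so inhibitors of toxicity appear as activators. Growth after 24 hr at 30 deg C in galactose medium is quantified by luminescence.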
TDP-43 yeast inh = TDP-43 toxicity inhibition in yeast | TDP-43 expressing yeast growth rescue, BacTiter-Glo, 24 h | Potency, µM (titrated, usually from 46.1 µM), for inactives: at the top dose growth rescue (activation), most hits filed as activators | 410,000 tested, 1.8% active; note: potency is the fitted concentration of half-maximal effect; % of control where 0% means no effect; nearly all actives have a fitted effect of over 50% in size
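In this qHTS, compounds that restore growth of yeast expressing TDP-43 appear as activators. Cells (OD600=0.02, galactose medium, raffinose-pregrown) are incubated with compound 24 hr at 30 deg C and growth is quantified by BacTiter-Glo.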
Abeta yeast res = A-beta toxicity reversal in yeast. yeast expressing A-beta42, growth rescue, OD600, 48 h; response scale: 0% DMSO, 100% iron-clioquinol control. Potency, µM (highest dose often 46.1 µM), actives largely listed as activators. 410,000 tested, 0.063% active. AID 1347071; note: potency is the fitted concentration of half-maximal effect; nearly all actives have a fitted effect of over 55% in size
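Yeast A-beta toxicity model in growth medium with pinned compounds, 48 h at 30 C; growth read as absorbance at 600 nm. Normalized to FeCl3/clioquinol equimolar mix (positive) and DMSO (negative).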
The depositor's hits bear a star; i = inactive; ? = inconclusive; . = no result given; [ ] = remark or other dose. Hits are enriched below; roughly 2.3% of the tested compounds scored in any of these assays. Unless noted, calls come from the whole dose curve; as a rule, active = well fitted curve in the direction sought with a large enough effect; inconclusive = small, poorly fitted or top-dose-only effect, or another doubt; inactive = no such curve, though single readings can be large; an effect the other way counts as inactive or inconclusive.

SMILES | FUS yeast rescue | Akt phos inh | aSyn yeast inh | TDP-43 yeast inh | Abeta yeast res
CC(=O)N1CCOc2cc(S(=O)(=O)NCc3ccccc3Cl)c(Cl)cc21 | i | . | . | 24% | i
C=CCC[C@H](Cc1ccc(F)cc1)C(=O)OC[C@@H](NC(=O)[C@@H](CC=C)CC(=O)N[C@@H](CO)Cc1ccccc1)C(C)(C)C | 13µM* | i | -1% | -30% | i
O=C(Nc1cccc2ccccc12)/C(Cl)=C/c1ccccc1 | i | i | -9% | 16µM* | i
COc1c(Cl)cc(Cl)cc1CNCCSc1nnnn1C | i | . | . | -32% | i
CCSc1nn(CC(=O)Nc2cccc(CC)c2)c(N)c1S(=O)(=O)c1ccccc1 | i | . | . | 9% | i
Cc1ccc(NC(=S)N2CCC(c3ccc(C)cc3)C2)cc1 (centres undefined) | i | i | -12% | 18µM* | ?
O=C1c2ccccc2S(=O)(=O)c2cc(C(=O)N3CCN(c4ccc(Cl)cn4)CC3)ccc21 | i | i | 6% | 20µM* | i
CCNC(=S)Nc1ccc(N2CCCCC2)cc1 | i | i | -11% | 3% | i
C=CCn1c(SC(C)C#N)nc2ccccc2c1=O (centres undefined) | . | . | -18% | . | .
CC(=O)c1cccc(NC(=O)CSc2nnc3ccc(-c4ccc(Br)cc4)nn23)c1 | i | . | . | 0% | i
Cc1nc2nc(CNC(=O)OC(C)(C)C)nn2c(C)c1CCC(=O)NCc1ccc(F)cc1 | i | . | . | ? | i
COC(=O)c1ccccc1NC(=O)CN1C(=O)COc2ccc(Cl)cc21 | i | . | . | 13µM* | i
Cc1cccc(C)c1NC(=O)c1ccc(-c2ccc(Cl)cc2Cl)o1 | i | -115%* | 0% | 21% | i
CC1(C(=O)NS(=O)(=O)Cc2cccc(Cl)c2)CCN1C(=O)c1ccc(C2CCCCC2)cc1 (centres undefined) | i | i | -9% | 23% | i
CCOC(=O)c1[nH]c2ccc(OC)cc2c1NS(=O)(=O)c1ccc(Cl)s1 | i | i | 23% | 16% | i
C=CCOCCN1C(=O)C2C(c3ccccc3)C=CC(c3ccccc3)C2C1=O (centres undefined) | ? | i | 13% | -8% | i
CCc1ccc(CNC(=O)COc2cc(=O)n(CC)c3ccccc23)cc1 | i | . | . | 0% | i
COc1ccc(-c2cnc(C)o2)cc1S(=O)(=O)Nc1ccc(C)c(F)c1 | i | . | . | 26% | i
O=C(Nc1nc(-c2ccccn2)cs1)C1COc2ccccc2O1 (centres undefined) | i | i | ? | ? | i
CC(C)Sc1nc(NCc2ccco2)c2c3c(sc2n1)COC(C)(C)C3 | ? | -118%* | -7% | ? | i
Cc1cccc(NC(=O)c2ccc(N3CCCCC3)c([N+](=O)[O-])c2)n1 | . | i | -13% | 3.5µM* | i
C=CCC[C@@H](Cc1ccc(F)cc1)C(=O)OC[C@@H](NC(=O)[C@@H](CC=C)CC(=O)N[C@@H](CO)Cc1ccccc1)C(C)(C)C | i | i | -2% | 23% | i
COCc1cc(C)nc2sc(C(=O)N3CCN(c4ccccc4)CC3)c(N)c12 | i | i | 2% | 20µM* | i
CC1(C)N=C(SCC(=O)Nc2ccc(Cl)cc2)C(c2ccc(Cl)cc2)=N1 | i | i | -10% | 35µM* | i
CCC(C)Sc1ccc([C@@H]2[C@@H]3C(=O)N(CC)C(=O)[C@@H]3[C@]3(C(=O)OC)CCCCN23)cc1OC (some centres undefined) | ? | i | 15% | 35µM* | i
SMILES | FUS yeast rescue | Akt phos inh | aSyn yeast inh | TDP-43 yeast inh | Abeta yeast res
CSCSC1=C(C#N)C(c2ccccc2Cl)C(C(C)=O)=C(C)N1 (centres undefined) | i | -106%* | -16% | -5% | i
COc1ccc(CCNC(=O)c2ccc(Cn3c(=O)c4ccccc4n(Cc4ccc(C)cc4)c3=O)cc2)cc1OC | i | . | . | 16% | i
CCCNC(=O)c1oc2ccc3c(c2c1C)C(=O)CC(C)(C)O3 | i | i | -2% | 14µM* | i
COc1ccccc1-c1cc2nc(NCCOc3ccccc3)ccn2n1 | i | i | 14% | 25µM* | i
COCCNC(=O)c1ccc2c(c1)ncn2-c1cccc(C)c1 | i | i | . | . | i
CCN(CC)C(=O)C1CCN(S(=O)(=O)c2c(C)noc2/C=C/c2cccc(C)c2)CC1 | 20µM* | i | 1% | 0% | i
COc1cccc(NC(=O)CSC2=Nc3ccccc3C3=NC(CCC(=O)NC4CCCCC4)C(=O)N23)c1 (centres undefined) | i | . | . | 17% | i
CC(=O)Oc1[nH]c(=O)c2cccc3c2c1CCC3 | i | i | -4% | 28µM* | i
S=c1[nH]nc(COc2ccccc2)n1/N=C/c1ccc(Cl)cc1 | i | i | 4% | 11% | i
CCc1ccccc1NC(=O)CSc1ncc(S(=O)(=O)c2ccccc2)c(=O)[nH]1 | i | . | 4µM* | 7% | i
CC(C)(C#N)Nn1cnnc1 | 16µM* | i | -8% | -3% | i
CCOC(=O)C1=C(C)N(CC(C)C)C(=O)/C1=C\c1ccc(OCC(=O)Nc2ccccc2)cc1 | i | i | 5% | 18µM* | i
Cc1ccccc1Cn1c(SCc2ccc(C(=O)NC(C)c3ccccc3)cc2)nc2ccncc21 (centres undefined) | i | . | . | 1% | i
CCOc1ccc(NC(=O)Cn2c(=O)n(CCc3ccccc3)c(=O)c3c4c(sc32)CCCC4)cc1 | i | . | . | 21% | i
Cc1cc(C)c(C)c(S(=O)(=O)N2CCN(C(=S)NCC3CCCO3)CC2)c1C (centres undefined) | ? | i | 22% | 22µM* | ?
CCOc1cccc(-c2cc(C(=O)N3N=C(C)CC3(O)C(F)F)c3ccccc3n2)c1 (centres undefined) | i | i | 5% | 18µM* | i
Cn1nnc2c(NCc3ccc(Cl)cc3)ncnc21 | i | . | . | 11µM* | i
COc1ccc(-n2c(C)cc(C3=NNC(=NC4CC4)SC3)c2C)cc1 | 16µM* | i | -8% | 25% | i
CCn1cc(S(=O)(=O)c2ccc(C)cc2C)c(=O)c2cc(F)c(N3CCCC3)cc21 | i | . | . | 20% | i
Cc1ccc(-c2nnc(SCc3ccccc3)o2)cc1 | i | . | . | ? | i
COc1ccc(CNC(=O)C2(C)Cc3c(-c4ccc5c(c4)OCO5)ccnc3O2)cc1OC (centres undefined) | i | i | 8.9µM* | 20% | i
COc1cc(NC(=O)CCn2c(-c3ccccc3)cc(C(C)=O)c2C)cc(OC)c1 | i | . | . | 18% | i
O=[N+]([O-])c1ccc(Cl)c2cccnc12 | i | i | 1% | -18%[0.397 µM] | i
CCN(CC)C(=O)CSCc1cnn(-c2ccccc2)c1-n1cccc1 | i | i | 1% | 18µM* | i
Cc1cc(C)c2nc(N(Cc3cccnc3)C(=O)c3cccs3)sc2c1 | i | . | . | 19% | i
CCOC(=O)c1ccc(N=C2C(=S)N(c3ccc(C(=O)OCC)cc3)C(=N)N2/N=C/c2ccccc2)cc1 | 28µM* | i | 1% | 0% | i
O=C(c1cc(-c2ccco2)on1)N1CCCc2ccccc21 | 35µM* | i | -2% | 6% | i
COCCCN1CCc2nc(SCC(=O)Nc3ccc(C)c(Cl)c3)[nH]c(=O)c2C1 | i | . | . | 7% | i
